Data as given in PubChem BioAssay.
Calls of active or inactive are those of the source.

What was measured:
[1] = optical density shifts of acrAB sulA E. coli – strain DRC41, OD650, 48 h, E. coli filamentation inducer project, primary screen (AID 1152); conditions: higher = more signal, called active from +8 up or from −8 down;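 note: E. coli MC1000 strain DRC41 lacking acrAB efflux pump and sulA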
[2] = probe aLefty1 binding on compound microarray – biochemical, small-molecule microarray, 635/667 nm fluorescence, primary screen (AID 1153); conditions: higher = more signal;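 note: score merges spot fluorescence with signal-to-noise ratio from the scanned slide images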
[3] = plasmodial surface anion channel blockers, osmotic lysis – cell-based, P. falciparum Indochina, OD700, 1 h, primary screen (AID 1154); conditions: P. falciparum Indochina infected RBC osmotic lysis, higher = more signal, called active from +8 up or from −8 down
[4] = plasmodial surface anion channel blockers, osmotic lysis – cell-based, P. falciparum Indochina, OD700, 2 h, primary screen (AID 1155);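 note: lysis reports solute entry through the parasite surface anion channel PSAC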; conditions: P. falciparum Indochina infected erythrocytes, higher = more signal, called active from +8 up or from −8 down
[5] = changes in parasitized red cell lysis, either direction – P. falciparum Indochina, OD700, 3 h, PSAC antagonist project, primary screen (AID 1156); conditions: P. falciparum-infected erythrocytes, osmotic lysis, higher = more signal, called active from +8 up or from −8 down
[6] = plasmodial surface anion channel blockers, osmotic lysis – cell-based, P. falciparum Indochina, OD700, 18 h, primary screen (AID 1157); conditions: P. falciparum Indochina infected erythrocytes, osmotic lysis OD700, 18 h; higher = more signal, called active from +8 up or from −8 down
[7] = S6 kinase pathway phospho-S6 level changes – cell-based, A549, cytoblot, luminescence, serum-stimulated, primary screen (AID 1158); conditions: 5 h, higher = more signal;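 note: serum-stimulated A549 lung adenocarcinoma cells; signal is phosphorylated S6 detected by cytoblot immunostaining with HRP secondary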
[8] = target: NADPH oxidase 2 (Homo sapiens) (UniProt P04839); experiment: compounds shifting NOX2 Amplex Red fluorescence – cell-based, HEK293-NOX2, PMA-stimulated, NOX inhibitor project, primary screen (AID 1159); conditions: 45 min, higher = more signal, called active from +8 up or from −8 down; note: test concentration not given here
NADPH oxidase 2 (Homo sapiens), sequence (P04839 whole entry, looked up): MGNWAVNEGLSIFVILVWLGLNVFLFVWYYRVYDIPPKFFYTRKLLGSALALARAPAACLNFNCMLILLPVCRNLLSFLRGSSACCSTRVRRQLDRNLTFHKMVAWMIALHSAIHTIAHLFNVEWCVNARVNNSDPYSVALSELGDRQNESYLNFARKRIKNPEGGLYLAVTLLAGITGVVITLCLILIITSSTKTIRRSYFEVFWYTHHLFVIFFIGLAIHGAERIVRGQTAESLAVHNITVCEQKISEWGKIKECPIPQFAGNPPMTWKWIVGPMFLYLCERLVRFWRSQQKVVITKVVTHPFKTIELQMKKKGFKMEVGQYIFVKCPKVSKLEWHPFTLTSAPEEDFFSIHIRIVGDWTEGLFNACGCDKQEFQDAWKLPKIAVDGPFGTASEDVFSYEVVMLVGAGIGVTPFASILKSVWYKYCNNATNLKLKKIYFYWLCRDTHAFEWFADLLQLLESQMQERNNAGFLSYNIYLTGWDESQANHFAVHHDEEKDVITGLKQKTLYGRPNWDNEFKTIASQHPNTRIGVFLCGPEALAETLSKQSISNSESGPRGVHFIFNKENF

[9] = target: NADPH oxidase 4 (Homo sapiens) (UniProt Q9NPH5); experiment: compounds shifting NOX4 Amplex Red fluorescence – cell-based, HEK293-NOX4, tetracycline-induced, NOX inhibitor project, primary screen (AID 1160); conditions: HEK293-NOX4, Amplex Red H2O2 fluorescence, 45 min; higher = more signal, called active from +8 up or from −8 down
NADPH oxidase 4 (Homo sapiens), sequence (Q9NPH5 whole entry, looked up): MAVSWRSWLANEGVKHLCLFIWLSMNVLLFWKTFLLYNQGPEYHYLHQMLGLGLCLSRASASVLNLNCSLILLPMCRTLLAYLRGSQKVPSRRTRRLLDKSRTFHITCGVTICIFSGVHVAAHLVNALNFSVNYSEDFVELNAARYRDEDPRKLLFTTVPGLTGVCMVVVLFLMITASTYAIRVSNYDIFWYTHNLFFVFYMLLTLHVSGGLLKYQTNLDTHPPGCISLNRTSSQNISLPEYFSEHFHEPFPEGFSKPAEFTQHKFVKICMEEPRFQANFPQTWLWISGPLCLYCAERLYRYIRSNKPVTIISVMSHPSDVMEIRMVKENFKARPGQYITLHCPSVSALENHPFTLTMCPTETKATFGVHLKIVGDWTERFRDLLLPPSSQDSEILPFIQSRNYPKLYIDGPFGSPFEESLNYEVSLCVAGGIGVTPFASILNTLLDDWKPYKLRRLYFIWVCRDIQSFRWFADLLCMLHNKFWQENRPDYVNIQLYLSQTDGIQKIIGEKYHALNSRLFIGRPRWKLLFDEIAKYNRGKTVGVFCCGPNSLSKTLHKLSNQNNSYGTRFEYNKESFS

[10] = target: NADPH oxidase 5 (Homo sapiens) (UniProt Q96PH1); experiment: compounds shifting NOX5 Amplex Red fluorescence – cell-based, HEK293-NOX5, NOX inhibitor project, primary screen (AID 1161); conditions: HEK293-NOX5, ionomycin, 45 min, higher = more signal
NADPH oxidase 5 (Homo sapiens), sequence (Q96PH1 whole entry, looked up): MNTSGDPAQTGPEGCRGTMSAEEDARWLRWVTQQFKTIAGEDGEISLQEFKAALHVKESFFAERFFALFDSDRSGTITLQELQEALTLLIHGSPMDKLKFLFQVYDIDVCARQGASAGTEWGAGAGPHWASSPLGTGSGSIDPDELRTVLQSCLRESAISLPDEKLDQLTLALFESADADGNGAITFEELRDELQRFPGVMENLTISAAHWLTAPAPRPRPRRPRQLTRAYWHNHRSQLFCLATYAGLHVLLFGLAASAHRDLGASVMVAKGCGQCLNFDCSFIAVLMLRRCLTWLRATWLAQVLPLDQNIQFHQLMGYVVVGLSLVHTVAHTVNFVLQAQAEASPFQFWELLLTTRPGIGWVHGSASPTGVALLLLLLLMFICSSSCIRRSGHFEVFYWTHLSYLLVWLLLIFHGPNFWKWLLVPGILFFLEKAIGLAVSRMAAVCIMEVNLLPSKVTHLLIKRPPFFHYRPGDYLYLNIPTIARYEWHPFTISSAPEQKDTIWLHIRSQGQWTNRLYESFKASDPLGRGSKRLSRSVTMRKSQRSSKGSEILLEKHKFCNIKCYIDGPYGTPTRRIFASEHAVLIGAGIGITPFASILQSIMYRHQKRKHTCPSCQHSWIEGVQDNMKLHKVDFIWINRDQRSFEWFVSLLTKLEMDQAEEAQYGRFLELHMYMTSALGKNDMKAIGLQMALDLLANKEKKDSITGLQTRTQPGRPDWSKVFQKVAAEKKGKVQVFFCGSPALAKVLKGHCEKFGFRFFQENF

SMILES | z-score [1] | composite z-score [2] | z-score [3] | z-score [4] | z-score [5] | z-score [6] | z-score [7] | z-score [8] | z-score [9] | z-score [10]
CCOC(=O)NN=C1C[C@@H](O)[C@@H](O)[C@@H]2[C@@H]3C(=O)N(CC)C(=O)[C@@H]3CC[C@@H]12 | -0.562 (inactive) | 0.0053 | -0.485 (inactive) | -0.246 (inactive) | -0.493 (inactive) | -0.336 (inactive) | 0.123 | -1.43 (inactive) | 0.0593 (inactive) | -0.641
CCOC(=O)[C@H](Cc1ccccc1)NC(=O)CCC1CC(OC(=O)NCc2ccc3c(c2)OCO3)CC2(CCCC(COC(=O)NCC3CCCCC3)O2)O1 (stereo not given in full) | -0.251 (inactive) | 0.171 | 0.732 (inactive) | 0.45 (inactive) | -0.235 (inactive) | 0.297 (inactive) | 0.236 | 1.51 (inactive) | 0.737 (inactive) | 0.909
C#CCCCON=C1C[C@@H](O)[C@@H](O)[C@@H]2[C@@H]3C(=O)N([C@@H](C)c4ccccc4)C(=O)[C@@H]3CC[C@H]12 | -1.08 (inactive) | 0.75 | 0.553 (inactive) | -0.645 (inactive) | -0.318 (inactive) | -2.13 (inactive) | -0.235 | -0.599 (inactive) | -1.21 (inactive) | 0.579
O=C1C[C@]2(c3ccc([N+](=O)[O-])cc3)C(=O)N(CCN3CCOCC3)c3cc(CO)ccc3[C@H]2N1CC12CC3CC(CC(C3)C1)C2 | 0.319 (inactive) | 0.056 | 1.4 (inactive) | -0.103 (inactive) | 1.68 (inactive) | 0.45 (inactive) | 0.349 | 0.194 (inactive) | -1.09 (inactive) | -2.03
CC(C)CON=C1[C@H]2CCn3c(=O)n(-c4ccccc4)c(=O)n3[C@H]2[C@H](O)[C@@H]2O[C@H]12 | 0.424 (inactive) | -0.105 | 0.175 (inactive) | -0.2 (inactive) | 0.0794 (inactive) | 0.0344 (inactive) | 0.0305 | -5.13 (inactive) | 0.018 (inactive) | 0.407
CC(C)(C)OC(=O)CC[C@]1(C(=O)NCc2ccccc2)N=C(c2ccc(OCCCO)cc2)O[C@H]1c1ccccc1 | 0.185 (inactive) | 1.18 | 14.6 (active) | 1.79 (inactive) | 1.14 (inactive) | 0.887 (inactive) | -0.009 | -2.22 (inactive) | -0.583 (inactive) | -1.81
Cc1ccc(F)cc1S(=O)(=O)N[C@@H]1CCN(Cc2ccc(CC(C)C)cc2)C1 | -19.2 (active) | -0.146 | 2.71 (inactive) | 0.63 (inactive) | 0.233 (inactive) | 0.916 (inactive) | -0.647 | -0.0569 (inactive) | -1.44 (inactive) | -4.02
COC(=O)[C@H](C)NC(=O)[C@@H](C)CO | -0.534 (inactive) | 0.138 | 0.295 (inactive) | 0.451 (inactive) | 0.372 (inactive) | 0.665 (inactive) | 0.656 | -0.371 (inactive) | -0.71 (inactive) | 0.468
CN1C(=O)C2C=CC(C(O)c3ccc(I)cc3)N(NC(=O)OC(C)(C)C)C2C1=O (stereo not given) | -1.55 (inactive) | 0.317 | 0.365 (inactive) | 0.214 (inactive) | -0.43 (inactive) | 1 (inactive) | -1.09 | -1.01 (inactive) | -0.982 (inactive) | -0.411
COCCOC(=O)N1C(=O)[C@@]2(c3cc(C#CC4(O)CCCCCC4)ccc31)[C@H](c1ccc(OCCO)cc1)N1[C@H](c3ccccc3)[C@H](c3ccccc3)OC(=O)[C@H]1[C@@H]2C(=O)NC[C@H](O)c1ccccc1 | 1.02 (inactive) | 0.43 | 2.18 (inactive) | 0.524 (inactive) | 0.735 (inactive) | -0.494 (inactive) | 1.47 | 1.79 (inactive) | 0.858 (inactive) | -1.31
COCCOC(=O)N1C(=O)[C@@]2(c3cc(C#Cc4ccc(OC)cc4)ccc31)[C@H](C(=O)N1CCN(c3ncccn3)CC1)[C@H]1C(=O)O[C@H](c3ccccc3)[C@H](c3ccccc3)N1[C@@H]2c1ccc(OCCO)cc1 | -0.541 (inactive) | 0.327 | 10.1 (active) | 2.52 (inactive) | 0.493 (inactive) | 1.04 (inactive) | -0.21 | 1.51 (inactive) | 0.337 (inactive) | -0.0992
CN1C(=O)C2C=CC(C(O)C(c3ccccc3)c3ccccc3)N(NC(=O)OC(C)(C)C)C2C1=O (stereo not given) | -1.41 (inactive) | 0.771 | 1.41 (inactive) | 0.742 (inactive) | -0.343 (inactive) | 0.804 (inactive) | -1.16 | -0.343 (inactive) | -4.7 (inactive) | -1.76
COc1ccc(O[C@H]2C=C[C@@H](c3ccccc3)O[C@@H]2COC(=O)CCC(C)=NO[C@H](C)c2cn([C@@H]3COC[C@H]3O)nn2)cc1 | 0.451 (inactive) | -0.0501 | 5.05 (inactive) | 0.0624 (inactive) | 1.63 (inactive) | -0.908 (inactive) | 0.607 | -4.13 (inactive) | -0.691 (inactive) | -4.98
COCCOC(=O)N1C(=O)[C@@]2(c3ccccc31)[C@H](C(N)=O)[C@H]1C(=O)O[C@H](c3ccccc3)[C@H](c3ccccc3)N1[C@@H]2c1ccccc1OCCO | 0.582 (inactive) | 0.144 | 3.59 (inactive) | 1.14 (inactive) | -0.0776 (inactive) | 1.2 (inactive) | 0.404 | 1.56 (inactive) | 1.43 (inactive) | 0.483
C=CCC(OC(C)=O)[C@@H]1[C@@H](N(Cc2cc3ccccc3o2)C(=O)Cc2ccc(F)cc2)c2cc(OCCCO)ccc2N1C(=O)Cc1ccc(OC)cc1 (stereo not given in full) | -0.778 (inactive) | -0.06 | 1.05 (inactive) | 0.172 (inactive) | -0.67 (inactive) | -0.133 (inactive) | -0.597 | 0.2 (inactive) | 0.727 (inactive) | -0.743
O=C1CCCC=C1C(O)CCOCc1ccccc1 (stereo not given) | -1.7 (inactive) | -0.342 | 0.427 (inactive) | -0.127 (inactive) | 0.452 (inactive) | -0.118 (inactive) | -0.235 | 1.18 (inactive) | 0.45 (inactive) | -0.00615
C[C@H]1CC[C@@H](C(=O)O)N[C@@H]1c1ccc(C#CCN(C)C)cc1 | 0.883 (inactive) | -0.231 | 0.167 (inactive) | -0.219 (inactive) | 0.274 (inactive) | -0.0947 (inactive) | 0.112 | 0.903 (inactive) | -0.00118 (inactive) | 0.0715
[N-]=[N+]=NCc1ccccc1[C@@H]1OC(c2ccc(OCCCO)cc2)=N[C@]1(Cc1ccccc1)C(=O)N1CCOCC1 | 0.854 (inactive) | 0.904 | 16.7 (active) | 2.9 (inactive) | 2.49 (inactive) | 1.01 (inactive) | 0.131 | -1.85 (inactive) | -0.253 (inactive) | -1.21
N#Cc1ccc(NN2C(C(O)c3cccc4ccccc34)C=CC3C(=O)N(c4ccccc4)C(=O)C32)cc1 (stereo not given) | -0.499 (inactive) | 0.696 | 12.6 (active) | 2.68 (inactive) | 1.33 (inactive) | 1.44 (inactive) | -0.067 | -1.58 (inactive) | -3.65 (inactive) | -3.57
CC(C)CON=C1C[C@@H](O)[C@@H](O)[C@@H]2[C@@H]3C(=O)N([C@@H](C)c4ccccc4)C(=O)[C@@H]3CC[C@H]12 | 0.525 (inactive) | -0.192 | 3.27 (inactive) | 0.149 (inactive) | 1.43 (inactive) | 0.106 (inactive) | -0.414 | -3.44 (inactive) | 1.18 (inactive) | 0.197
COC(=O)[C@H](C)NC(=O)CCC1CC(OC(=O)NCc2ccc3c(c2)OCO3)CC2(CCCC(COC(=O)NCCOc3ccccc3)O2)O1 (stereo not given in full) | -0.638 (inactive) | -0.414 | -1.1 (inactive) | -0.123 (inactive) | -0.409 (inactive) | -0.323 (inactive) | 1.48 | -0.245 (inactive) | 0.758 (inactive) | 0.214
